Five compounds from PubChem BioAssay can be followed below.

Test [1] is described as follows: small molecules captured by biotinylated probe aFSTL3 – biochemical, small-molecule microarray, fluorescence 635/667, stem cell growth factor project, primary screen (AID 1064).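 Also: measures binding of the biotinylated anti-FSTL3 antibody to printed compounds.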 The conditions noted are these: higher = more signal.
The nature of test [2]: binders from COS7 lysate, DM2A8 probe, primary screen, torsin A project, cell lysate, small-molecule microarray, fluorescence 635/667 (AID 1065). The conditions noted are these: higher = more signal, COS7 lysate expressing mutant human TOR1A.
Test [3] can be described thus: small molecules captured by biotinylated probe aFGF2 – biochemical, small-molecule microarray, fluorescence 635/667, stem cell growth factor project, primary screen (AID 1067).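 Also: measures binding of biotinylated aFGF2 protein to printed compounds on slides; z-score merges feature fluorescence and signal-to-noise across triplicate slides.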 The conditions noted are these: higher = more signal.
Test [4] can be described thus: small molecules captured by biotinylated probe aFGF10 – biochemical, small-molecule microarray, fluorescence 635/667, stem cell growth factor project, primary screen (AID 1071).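 Also: score merges 667 nm spot intensity and signal to noise from triplicate slides.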 The conditions noted are these: higher = more signal.
Test [5] deals with Neurogenic locus notch homolog protein 2 (Homo sapiens) (UniProt Q04721). Description: small molecules binding Notch2 protein – biochemical, small-molecule microarray, 635 nm fluorescence, stem cell growth factors, primary screen (AID 1073). The conditions noted are these: higher = more signal.
The target in test [6] is Pro-neuregulin-1, membrane-bound isoform (Homo sapiens) (UniProt Q02297). Description: small molecules binding neuregulin-1 protein – biochemical, small-molecule microarray, fluorescence 635/667, psychiatric disease protein project, primary screen (AID 1075).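 Also: score combines 667 nm spot fluorescence with signal to noise.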 The conditions noted are these: NRG1 binding, 635 nm fluorescence, higher = more signal.
Sequence of Pro-neuregulin-1, membrane-bound isoform (Homo sapiens) (Q02297 whole entry, looked up, the tested form may be a part, canonical isoform): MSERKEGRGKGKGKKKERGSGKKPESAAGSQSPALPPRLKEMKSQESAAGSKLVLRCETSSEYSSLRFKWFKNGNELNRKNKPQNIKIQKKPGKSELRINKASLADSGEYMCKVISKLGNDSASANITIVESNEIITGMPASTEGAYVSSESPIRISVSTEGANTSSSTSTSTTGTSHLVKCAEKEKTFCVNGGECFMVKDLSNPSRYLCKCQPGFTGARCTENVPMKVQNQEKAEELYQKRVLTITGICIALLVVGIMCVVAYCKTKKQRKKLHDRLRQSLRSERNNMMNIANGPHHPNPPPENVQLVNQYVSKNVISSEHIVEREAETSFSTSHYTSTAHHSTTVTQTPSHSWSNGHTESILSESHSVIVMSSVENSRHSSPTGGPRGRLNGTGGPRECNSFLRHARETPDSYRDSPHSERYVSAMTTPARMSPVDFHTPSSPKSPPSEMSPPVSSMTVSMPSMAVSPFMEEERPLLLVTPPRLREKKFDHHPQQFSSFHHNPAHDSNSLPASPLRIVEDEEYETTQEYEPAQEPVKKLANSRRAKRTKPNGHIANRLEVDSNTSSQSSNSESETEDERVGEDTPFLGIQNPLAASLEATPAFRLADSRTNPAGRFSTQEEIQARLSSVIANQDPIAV
In test [7] the test system is Neuregulin-1 EGF-like domain. Briefly: small molecules binding NRG1 EGF domain – biochemical, small-molecule microarray, 635 nm fluorescence, primary screen (AID 1081).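 Also: binding of the protein to compounds printed on small-molecule microarray slides.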 The conditions noted are these: higher = more signal.
The nature of test [8]: FRG1 expression reporter modulators in myotubes – cell-based, C2C12 myotubes, firefly/Renilla luciferase, luminescence, FRG1 inhibition for FSHD, primary screen (AID 1084). The conditions noted are these: FRG1 promoter luciferase, higher = more signal, called active from +8 up or from −8 down.
Test [9] is described as follows: small molecules captured by biotinylated probe aFST – biochemical, small-molecule microarray, fluorescence 635/667, stem cell growth factor project, primary screen (AID 1086).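 Also: score merges 667 nm fluorescence with signal-to-noise of each printed compound spot.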 The conditions noted are these: higher = more signal.
Test [10] in a line: binders of probe aHhip on microarray, primary screen, stem cell growth factor project, biochemical, small-molecule microarray, fluorescence 635/667 (AID 1087).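 Also: score merges spot fluorescence at 667nm with spot signal to noise ratio.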 The conditions noted are these: higher = more signal.
The test system of test [11] is PRMT1 (protein arginine N-methyltransferase 1). Description: small molecules binding arginine methyltransferase PRMT1 – biochemical, small-molecule microarray, 635 nm fluorescence, primary screen (AID 1088).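 Also: binding of Prmt1 protein to compounds spotted on small-molecule microarray slides.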 The conditions noted are these: higher = more signal.
Test [12] is described as follows: growth effects on S. cerevisiae YJM789 – YJM789 clinical isolate, OD600, 24 h, basal, primary screen (AID 1089).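 Also: growth of clinical yeast isolate S. cerevisiae YJM 789 seeded 1000 cells per well; test concentration not given here.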 The conditions noted are these: higher = more signal, called active from +8 up or from −8 down.
Test [13] can be described thus: S. pombe growth modifiers, basal conditions – strain 972, OD600, 24 h, no modulator, primary screen (AID 1090).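 Also: basal condition with compound alone and no growth modifier present; test concentration not given here.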 The conditions noted are these: S. pombe 972 growth, higher = more signal, called active from +8 up or from −8 down.
Test [14] in a line: budding yeast growth modifiers under rapamycin – strain BY4716, OD600, 96 h, primary screen (AID 1091). Also: test concentration not given here. The conditions noted are these: S. cerevisiae BY4716 + rapamycin, higher = more signal, called active from +8 up or from −8 down.
The target in test [15] is Torsin-1A-interacting protein 2 (Homo sapiens) (UniProt Q8NFQ8). Briefly: small molecules binding lysate-expressed LULL1 – cell lysate, human LULL1 lysate, 635/667 nm fluorescence, primary screen (AID 1092).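 Also: probe is lysate of COS7 cells overexpressing human LULL1; score merges per-feature 667 nm fluorescence with signal-to-noise.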 The conditions noted are these: small-molecule microarray, hLULL1 lysate binding, 635 nm fluorescence; higher = more signal.
Sequence of Torsin-1A-interacting protein 2 (Homo sapiens) (Q8NFQ8 whole entry, looked up): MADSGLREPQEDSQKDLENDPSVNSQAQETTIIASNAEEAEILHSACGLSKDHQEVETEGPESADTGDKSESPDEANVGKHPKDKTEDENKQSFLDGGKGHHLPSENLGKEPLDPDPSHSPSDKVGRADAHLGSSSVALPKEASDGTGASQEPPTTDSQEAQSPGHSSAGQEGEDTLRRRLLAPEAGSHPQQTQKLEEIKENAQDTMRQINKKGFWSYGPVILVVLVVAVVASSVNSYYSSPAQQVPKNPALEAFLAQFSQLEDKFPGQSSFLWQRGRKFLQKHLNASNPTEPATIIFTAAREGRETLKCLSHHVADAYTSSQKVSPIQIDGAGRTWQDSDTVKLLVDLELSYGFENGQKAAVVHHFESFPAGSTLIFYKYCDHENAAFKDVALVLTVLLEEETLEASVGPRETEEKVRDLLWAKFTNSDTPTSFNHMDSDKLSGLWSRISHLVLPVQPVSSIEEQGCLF
A short description of test [16]: optical density change of DRC41 E. coli – strain DRC41, OD650, 24 h, E. coli filamentation project, primary screen (AID 1093).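 Also: MC1000 strain lacking acrAB efflux and sulA so SOS filamentation is blocked; test concentration not given here.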 The conditions noted are these: E. coli DRC41 growth, higher = more signal, called active from +8 up or from −8 down.
Test [17] can be described thus: probe aLefty2 binding to arrayed compounds – biochemical, biotinylated probe, 635/667 nm fluorescence, primary screen (AID 1094).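 Also: score merges spot fluorescence near 667 nm with spot signal-to-noise ratio.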 The conditions noted are these: small-molecule microarray, higher = more signal.
Test [18] has as its system Noggin (protein binding on small-molecule microarray). Description: small molecules binding Noggin protein – biochemical, 635/667 nm fluorescence, primary screen (AID 1095).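 Also: score merges 667 nm feature fluorescence with signal to noise over triplicate slides.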 The conditions noted are these: 635 nm fluorescence, higher = more signal.
Test [19] deals with Neurogenic locus notch homolog protein 3 (Homo sapiens) (UniProt Q9UM47). Briefly: small molecules binding NOTCH3 protein – biochemical, 635/667 nm fluorescence, primary screen (AID 1096). The conditions noted are these: small-molecule microarray, 635 nm fluorescence, higher = more signal.
Sequence of Neurogenic locus notch homolog protein 3 (Homo sapiens) (Q9UM47 whole entry, looked up): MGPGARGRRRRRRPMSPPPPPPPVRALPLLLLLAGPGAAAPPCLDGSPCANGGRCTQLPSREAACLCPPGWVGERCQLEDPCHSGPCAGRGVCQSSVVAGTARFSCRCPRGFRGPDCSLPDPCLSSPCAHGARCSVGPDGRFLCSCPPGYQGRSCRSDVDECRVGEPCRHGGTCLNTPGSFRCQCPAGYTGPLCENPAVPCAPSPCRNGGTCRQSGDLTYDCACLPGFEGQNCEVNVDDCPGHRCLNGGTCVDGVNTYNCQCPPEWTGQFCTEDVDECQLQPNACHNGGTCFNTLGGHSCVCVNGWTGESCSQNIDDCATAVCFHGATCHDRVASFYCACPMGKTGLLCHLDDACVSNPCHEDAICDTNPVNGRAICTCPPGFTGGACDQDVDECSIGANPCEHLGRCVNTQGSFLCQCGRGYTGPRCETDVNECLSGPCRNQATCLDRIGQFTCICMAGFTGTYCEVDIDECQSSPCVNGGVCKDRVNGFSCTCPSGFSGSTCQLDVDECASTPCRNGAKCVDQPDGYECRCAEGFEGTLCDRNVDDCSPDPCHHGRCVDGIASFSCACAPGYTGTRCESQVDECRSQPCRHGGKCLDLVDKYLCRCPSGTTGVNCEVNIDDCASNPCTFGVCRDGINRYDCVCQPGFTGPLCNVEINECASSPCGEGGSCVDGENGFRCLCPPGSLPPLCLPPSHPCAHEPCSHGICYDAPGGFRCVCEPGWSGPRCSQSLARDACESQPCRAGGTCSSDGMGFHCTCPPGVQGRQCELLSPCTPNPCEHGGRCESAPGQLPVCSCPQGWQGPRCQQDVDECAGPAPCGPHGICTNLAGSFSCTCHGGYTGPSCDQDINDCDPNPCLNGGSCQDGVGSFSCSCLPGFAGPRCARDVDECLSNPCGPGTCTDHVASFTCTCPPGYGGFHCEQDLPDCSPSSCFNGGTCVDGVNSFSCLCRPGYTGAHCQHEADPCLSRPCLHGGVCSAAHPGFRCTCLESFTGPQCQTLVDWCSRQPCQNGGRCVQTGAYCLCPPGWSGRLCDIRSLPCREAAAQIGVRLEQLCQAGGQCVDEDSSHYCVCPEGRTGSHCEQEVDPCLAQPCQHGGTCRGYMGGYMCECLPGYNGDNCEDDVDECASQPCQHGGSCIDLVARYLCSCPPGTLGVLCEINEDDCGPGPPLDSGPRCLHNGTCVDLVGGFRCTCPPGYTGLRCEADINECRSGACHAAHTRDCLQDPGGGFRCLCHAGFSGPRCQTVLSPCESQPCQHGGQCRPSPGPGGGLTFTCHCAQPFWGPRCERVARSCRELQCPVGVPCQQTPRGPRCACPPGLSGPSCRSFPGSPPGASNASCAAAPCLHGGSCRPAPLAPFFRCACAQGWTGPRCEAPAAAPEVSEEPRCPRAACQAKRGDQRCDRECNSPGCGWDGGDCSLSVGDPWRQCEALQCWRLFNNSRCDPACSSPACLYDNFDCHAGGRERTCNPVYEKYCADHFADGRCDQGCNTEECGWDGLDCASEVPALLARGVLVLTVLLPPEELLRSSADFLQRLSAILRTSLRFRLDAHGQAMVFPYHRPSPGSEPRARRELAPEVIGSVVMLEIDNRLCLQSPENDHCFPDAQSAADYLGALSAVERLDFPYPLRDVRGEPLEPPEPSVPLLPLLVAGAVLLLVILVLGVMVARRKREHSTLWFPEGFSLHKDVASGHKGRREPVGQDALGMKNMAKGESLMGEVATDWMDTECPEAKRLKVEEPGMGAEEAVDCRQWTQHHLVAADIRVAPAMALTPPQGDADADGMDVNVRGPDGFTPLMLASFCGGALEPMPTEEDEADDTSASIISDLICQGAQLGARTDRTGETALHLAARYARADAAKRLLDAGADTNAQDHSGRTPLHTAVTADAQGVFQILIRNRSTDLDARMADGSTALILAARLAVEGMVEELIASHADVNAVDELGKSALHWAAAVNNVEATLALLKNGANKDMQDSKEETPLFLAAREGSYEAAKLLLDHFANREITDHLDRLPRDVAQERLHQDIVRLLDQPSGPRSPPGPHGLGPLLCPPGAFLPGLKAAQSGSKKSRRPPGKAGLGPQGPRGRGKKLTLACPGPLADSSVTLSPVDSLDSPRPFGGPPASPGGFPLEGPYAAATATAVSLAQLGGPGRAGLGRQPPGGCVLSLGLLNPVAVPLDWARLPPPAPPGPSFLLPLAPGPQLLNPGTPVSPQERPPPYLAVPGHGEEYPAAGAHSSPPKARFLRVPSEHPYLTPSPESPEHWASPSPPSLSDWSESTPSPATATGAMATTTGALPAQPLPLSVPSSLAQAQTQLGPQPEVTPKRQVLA
A short description of test [20]: probe aEGFR binding to arrayed compounds – biochemical, biotinylated probe, 635/667 nm fluorescence, primary screen (AID 1097).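 Also: probe is a biotinylated anti-EGFR antibody binding compounds printed on slides; score combines fluorescence near 667 nm and signal to noise of each spot.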 The conditions noted are these: small-molecule microarray, higher = more signal.

Activity calls are given as the source filed them.

As for `[N-]=[N+]=NCc1ccccc1C[C@]1(C(=O)N2CCOCC2)N=C(c2ccc(OCCCO)cc2)O[C@H]1c1ccccc1CN=[N+]=[N-]`, the composite z-score in test [1] was 0.998; in test [2], 2.14; in test [3], 0.285; in test [4] it was 0.88; in [5], 1.42; in test [6] it was 2.09. Further, the composite z-score in [7] is 1.26; in test [9], 1.5; in test [10] it was 0.0623; in test [11], 1.56; in [15], 3.61; in [17], 0.747. In addition, the composite z-score is 0.809 in [18], 0.616 in test [19] and 0.732 in [20]. Also, the z-score in test [8] was -2.03 (inactive); in test [12], 1.66 (inactive); in test [13], 0.284 (inactive); in [14] it was 16.6 (active); in test [16], 0.27 (inactive).
`Cc1ccc(S[C@]2(C(=O)NC3CC3)CC(=O)N(Cc3cc(C(F)(F)F)cc(C(F)(F)F)c3)[C@@H]2c2ccc(CO)cc2I)cc1`: the composite z-score in test [1] was 0.385; in test [2], 1.11; in test [3] it was 0.21; in test [4], 0.0945; in [5], -0.262; in test [6], 0.212. Besides, the composite z-score was 1.27 in test [7]; 0.457 in test [9]; -0.494 in test [10]; 1.28 in test [11]; 2.2 in test [15]; -0.242 in [17]. Moreover, the values for the composite z-score in test [18], in [19] and in test [20] were 0.502, 0.409 and 0.395, respectively. For the same compound, the z-score in [8] was 0.528 (inactive); in test [12] it was -5.04 (inactive); in test [13] it was -3.38 (inactive); in test [14], -0.429 (inactive); in [16], 0.545 (inactive).
`CC(C)C[C@@H]1NC(=O)[C@@H]2C[C@H](C(=O)NCCCC[N+](C)(C)C)[C@H](c3ccc(O)cc3)N2C1=O`: the composite z-score is -0.358 in test [1]; 1.4 in [2]; -0.116 in [3]; 0.639 in test [4]; 0.113 in test [5]; 1.54 in test [6]. For the same compound, the composite z-score in [7] was 1.32; in [9], 0.221; in test [10] it was 0.319; in test [11], 1.53; in test [15] it was 1.76; in test [17], -0.0295. Besides, the values for the composite z-score in test [18], in test [19] and in [20] were 1.91, 1.02 and 0.0251, respectively. For the same compound, the z-score was 0.53 (inactive) in test [8]; -0.246 (inactive) in test [12]; 0.491 (inactive) in [13]; -1.48 (inactive) in [14]; 0.0731 (inactive) in [16].
In the case of `C[C@@H](OCc1ccccc1)C1NC(=O)[C@@]23C(=O)N[C@@H](Cc4ccccc4)C2[C@H](C)[C@@]2(C)O[C@H]2C3/C=C/C/C=C\CNC(=O)[C@H](Cc2ccccc2)NC1=O` (stereo not given in full), the composite z-score in test [1] is -0.497; in [2], -0.0147; in test [3], -0.199; in test [4], 0.709; in test [5], -0.284; in test [6], -0.239. Besides, the composite z-score in test [7] is 0.438; in test [9], -0.128; in test [10], 0.103; in test [11], 0.448; in test [15], 0.956; in [17] it was -0.23. Moreover, the values for the composite z-score in [18], in test [19] and in test [20] were 0.762, 0.655 and -0.0257, respectively. For the same compound, the z-score in test [8] was 3.33 (inactive); in test [12], -0.712 (inactive); in [13], -0.985 (inactive); in [14], -0.0389 (inactive); in test [16], 1.29 (inactive).
`CCOC(=O)C1=CC[C@@H](c2ccc(F)cc2)N(S(=O)(=O)c2ccc(C)cc2)[C@H]1c1ccc([N+](=O)[O-])cc1`: the composite z-score in test [1] is -0.283; in test [2] it was -0.237; in test [3], -0.0277; in [4] it was 0.639; in [5], 1.26; in test [6] it was 1.1. In addition, the composite z-score in test [7] was 1; in test [9], 0.919; in test [10], -0.0645; in [11], 0.518; in test [15], 2.5; in test [17] it was 0.0322. Further, the composite z-score in test [18] was -0.234; in [19] it was 0.73; in test [20], -0.0409. The z-score was -0.507 (inactive) in test [8]; 0.342 (inactive) in test [12]; 1.32 (inactive) in test [13]; 6.03 (inactive) in test [14]; 0.543 (inactive) in [16].
